HTR5A inv ag – HTR5A inverse agonists in luminescence cell assay, primary screen, counter-screen for OPRM1-OPRD1 heterodimer inverse agonist project, full-deck HTS; HTR5A cell line, inverse agonism; AID 504634, 2011; 5-hydroxytryptamine receptor 5A (Homo sapiens), P47898; hit rate 0.083% among 340,000; inhibition, % at 9.3 µM; in the data active means inhibition mostly above about 23%, no sharp cut-off; inactive means mostly below about 18%
Target sequence (P47898 whole entry, looked up): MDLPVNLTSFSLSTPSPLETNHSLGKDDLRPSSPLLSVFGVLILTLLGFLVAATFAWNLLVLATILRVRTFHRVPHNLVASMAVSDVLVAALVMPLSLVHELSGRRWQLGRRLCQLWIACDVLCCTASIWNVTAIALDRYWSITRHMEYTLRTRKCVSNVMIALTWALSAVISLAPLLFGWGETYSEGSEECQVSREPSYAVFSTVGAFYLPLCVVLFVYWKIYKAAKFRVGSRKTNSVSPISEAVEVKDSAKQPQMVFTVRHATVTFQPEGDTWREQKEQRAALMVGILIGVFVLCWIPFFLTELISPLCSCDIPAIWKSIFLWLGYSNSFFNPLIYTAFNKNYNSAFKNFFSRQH
HTR5A ag – HTR5A agonists in luminescence cell assay, primary screen, counter-screen for OPRM1-OPRD1 heterodimer agonist project, full-deck HTS; activation, % at 9.3 µM; hit rate 0.61% among 340,000; 5-hydroxytryptamine receptor 5A (Homo sapiens), P47898; cell-based; in the data active means activation mostly above about 9.5%, no sharp cut-off; inactive means mostly below about 7.6%
MOR-DOR ag – agonists of OPRM1-OPRD1 heterodimerization, primary screen, cell-based, luminescence; AID 504326, 2011; activation, % at 9.3 µM; cells; hit rate 0.3% among 340,000; Mu-type opioid receptor (Homo sapiens) + Delta-type opioid receptor (Homo sapiens), …; in the data active means activation above about 18%
MOR-DOR inv ag-1 – inverse agonists of MOR-DOR heterodimerization, primary screen, cell-based, luminescence | Mu-type opioid receptor (Homo sapiens) + Delta-type opioid receptor (Homo sapiens), … | cell-based MOR-DOR heterodimer luminescence, inverse agonism | inhibition, % at 9.3 µM | hit rate 0.21% among 340,000; in the data active means inhibition above about 22%, passing the limit was not always enough
MOR-DOR inv ag-2 – inverse agonists of MOR-DOR heterodimerization, counter-screen for HTR5A inverse agonist project, cell-based, luminescence; shares compounds with HTR5A inv ag; U2OS counter-screen cells, complementation luminescence; inhibition, % at 9.3 µM; 190 tested, under 10 active
HTR5A inv conf – HTR5A inverse agonists, retest of hits, confirmation, cell-based, luminescence; inhibition, % at 9.3 µM; 190 tested, under 10 active; shares compounds with HTR5A inv ag; AID 504916, 2011; HTR5A-expressing cells, inverse agonism
Hits are given with their value; – = inactive; · = no result shown. Hits are enriched below; roughly 1.1% of the tested compounds scored in any of these assays. Unless noted, how the calls were made is not given here.

SMILES	HTR5A inv ag	HTR5A ag	MOR-DOR ag	MOR-DOR inv ag-1	MOR-DOR inv ag-2	HTR5A inv conf
COc1cccc(NC(=S)N/N=C2/CCCCc3ccccc32)c1	35.2	–	–	–	–	–
Brc1ccc(-c2nnc(-c3ccccc3Br)o2)cc1	39.6	–	–	–	–	–
COc1cc(Br)c(/C=C/c2ccc3cccc(O)c3n2)cc1OC	–	–	–	–	·	·
O=C(CS(=O)(=O)c1ccccc1)Nc1ccccc1Br	–	–	–	–	·	·
CNc1cc(N2CCCC2)ccc1[N+](=O)[O-]	–	–	–	–	·	·
C/C(=N\NC(=S)NCc1ccccc1)c1ccc2ccccc2c1OC(F)F	54.2	–	–	–	–	–
Cc1cc(C(=O)CN2C(=O)C(=O)N(CCC3=CCCCC3)C2=O)c(C)n1C	36.8	–	–	–	–	–
CCOC(=O)C1CCCN(C(=O)Cn2nc(C)n3c(cc4c(OC)cccc43)c2=O)C1 (stereo unspecified)	–	–	–	–	·	·
COc1cc(NC(=O)c2ccccc2)ccc1NC(=O)c1cc2ccccc2o1	–	–	–	–	·	·
O=C(O)/C=C/c1ccc(S(=O)(=O)NCc2cccnc2)cc1	–	–	–	–	·	·
CSc1ccc(/C=C/c2ccc3cccc(O)c3n2)cc1	23.6	–	–	–	–	–
CC(=O)Nc1ccc(S(=O)(=O)Nc2nc3ccccc3nc2Nc2ccccc2)cc1	–	–	–	–	·	·
Nc1n[nH]c(=S)n1/N=C1/C(=O)Nc2ccccc21	–	–	–	–	·	·
O=C(CN1CCN(c2ccccc2O)CC1)Nc1cc([N+](=O)[O-])ccc1Cl	–	–	–	–	·	·
Cc1nc(=O)c(-c2ccccc2)c(C)n1-c1ccccc1	–	–	–	–	·	·
Cc1ccc(O)c(NC(=S)NC(=O)c2ccccc2Cl)c1	21.4	–	–	–	–	–
Oc1c(C(c2ccccn2)N2CCCCC2)cc(Cl)c2cccnc12 (stereo unspecified)	28.9	–	–	–	–	–
Cc1cc(C(=O)CC#N)c(C)n1-c1ccc(OC(F)F)cc1	–	–	–	–	·	·
COCCN(C(=O)c1ccccc1Oc1ccccc1)c1c(N)n(CC(C)C)c(=O)[nH]c1=O	34.7	–	–	–	–	–
COCCNC(=O)C(c1ccc(Cl)cc1)N(CCOC)C(=O)CCC(=O)Nc1nccs1 (stereo unspecified)	–	–	–	–	·	·
COc1ccc(/C=C/C(=O)NC(=S)NNC(=O)c2c(-c3ccccc3)noc2C)cc1	49.2	–	–	–	–	–
COc1cc(C(=O)O/N=C2\C=CC(=O)C=C2C)cc(OC)c1OC	–	–	–	–	·	·
CC(=O)N1c2ccccc2-c2nc3ccccc3n2C1C (stereo unspecified)	32.3	–	–	–	–	–
O=[N+]([O-])c1cc(N=Nc2ccc3ccccc3c2)ccc1O	–	–	–	–	·	·
CCn1c(-c2ccc(-c3ccccc3)cc2)c[nH]c1=S	33.4	–	–	–	–	–
NC(=O)c1ccc(NC(=O)CN2CCOCC2)cc1	33.7	–	–	–	43.3	–
Clc1ccccc1CN1CCN(CCCc2ccccc2)CC1	–	–	–	–	·	·
O=[N+]([O-])c1ccc(O)c(N=Cc2sc3ccccc3c2O)c1	46.1	–	–	–	–	–
COCc1nnc(NC(=O)c2ccc(S(=O)(=O)N(C)Cc3ccccc3)cc2)o1	32.5	–	–	–	–	–
CC(Oc1ccc2c(c1)oc(=O)c1ccccc12)C(=O)NC(Cc1c[nH]c2ccc(O)cc12)C(=O)O (stereo unspecified)	–	–	–	–	·	·
